Reference: PubChem BioAssay (NCI)
The panel holds about 83,000 compounds, 20% with a hit somewhere; the sample as a whole holds those more often.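 Plates (96-well) were seeded with cells, treated with compound at one concentration, and incubated for 48 hours before percent growth was determined.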 Unmarked numbers belong to inactive results. Activity calls are given as the source filed them. The calls were made as follows: active = growth percent below 10; inactive = the rest.

Columns and labels:
Assay in all cases: NCI-60 one-dose screen, 48 h (100 = growth as untreated, 0 = no growth, -100 = all killed)
SR leukemia = conditions: 10 µM unless noted
RPMI-8226 leukemia = test system: RPMI-8226 leukemia
OVCAR-8 ovarian = test system: OVCAR-8 ovarian
OVCAR-5 ovarian = test system: OVCAR-5 ovarian
OVCAR-4 ovarian = test system: OVCAR-4 ovarian
SK-OV-3 ovarian = test system: SK-OV-3 ovarian
IGROV1 ovarian = test system: IGROV1 ovarian
OVCAR-3 ovarian = conditions: 10 µM unless noted
HS 578T breast = test system: HS 578T breast
NCI/ADR-RES ovarian = test system: NCI/ADR-RES ovarian
BT-549 breast = test system: BT-549 breast
MDA-MB-435 melanoma = test system: MDA-MB-435 melanoma
SW-620 colon = test system: SW-620 colon
MCF7 breast = test system: MCF7 breast
HCT-116 colon = test system: HCT-116 colon
HCC-2998 colon = test system: HCC-2998 colon
KM12 colon = test system: KM12 colon
MDA-MB-468 breast = test system: MDA-MB-468 breast
T-47D breast = test system: T-47D breast

O=C(Cc1c(-c2ccccc2[N+](=O)[O-])n(-c2ncnc3c2c(-c2ccccc2)c(-c2ccccc2)n3Cc2ccccc2)[nH]c1=O)c1ccc(Cl)c(Cl)c1
growth (SR leukemia): 14.2%
growth (RPMI-8226 leukemia; 10 µM unless noted): -3.03% (active)
growth (OVCAR-8 ovarian; 10 µM unless noted): 25.5%
growth (OVCAR-5 ovarian; 10 µM unless noted): 55.1%
growth (OVCAR-4 ovarian; 10 µM unless noted): 19.2%
growth (SK-OV-3 ovarian; 10 µM unless noted): 39.3%
growth (IGROV1 ovarian; 10 µM unless noted): 25.2%
growth (OVCAR-3 ovarian): 14.2%
growth (HS 578T breast; 10 µM unless noted): 22%
growth (NCI/ADR-RES ovarian; 10 µM unless noted): 50.7%
growth (BT-549 breast; 10 µM unless noted): -17.2% (active)
growth (MDA-MB-435 melanoma; 10 µM unless noted): 2.32% (active)
growth (SW-620 colon; 10 µM unless noted): 31.3%
growth (MCF7 breast; 10 µM unless noted): 11.9%
growth (HCT-116 colon; 10 µM unless noted): 13.7%
growth (HCC-2998 colon; 10 µM unless noted): 24.9%
growth (KM12 colon; 10 µM unless noted): 15.7%
growth (MDA-MB-468 breast; 10 µM unless noted): -23.5% (active)

NC(=Nc1ccc(OCCCCCCCCn2cnnn2)cc1)c1ccccc1
growth (SR leukemia): 14.6%
growth (RPMI-8226 leukemia; 10 µM unless noted): 29.5%
growth (OVCAR-5 ovarian; 10 µM unless noted): 23.1%
growth (OVCAR-4 ovarian; 10 µM unless noted): 56%
growth (SK-OV-3 ovarian; 10 µM unless noted): 35.3%
growth (IGROV1 ovarian; 10 µM unless noted): 24.4%
growth (HS 578T breast; 10 µM unless noted): 22%
growth (T-47D breast; 10 µM unless noted): 45.6%
growth (BT-549 breast; 10 µM unless noted): 18.9%
growth (SW-620 colon; 10 µM unless noted): 22.5%
growth (MCF7 breast; 10 µM unless noted): 13.4%
growth (HCT-116 colon; 10 µM unless noted): 15.2%
growth (HCC-2998 colon; 10 µM unless noted): 17.1%
growth (KM12 colon; 10 µM unless noted): 10.5%
growth (MDA-MB-468 breast; 10 µM unless noted): 20.9%

CC/C(=C(/c1ccc(O)cc1)c1ccc(OCCN(C)C(=O)COCCOCCNC(=O)Cc2ccc3c(c2)CN([C@@H]2CCC(=O)NC2=O)C3=O)cc1)c1ccccc1
growth (RPMI-8226 leukemia; 1 µM): 90.3%
growth (RPMI-8226 leukemia; 10 µM): 72%
growth (OVCAR-8 ovarian; 1 µM): 93.9%
growth (OVCAR-8 ovarian; 10 µM): 21.9%
growth (OVCAR-5 ovarian; 1 µM): 95.3%
growth (OVCAR-5 ovarian; 10 µM): 86.6%
growth (OVCAR-4 ovarian; 1 µM): 101%
growth (OVCAR-4 ovarian; 10 µM): 59.2%
growth (SK-OV-3 ovarian; 1 µM): 86.1%
growth (SK-OV-3 ovarian; 10 µM): 71.6%
growth (IGROV1 ovarian; 1 µM): 50%
growth (IGROV1 ovarian; 10 µM): 17.8%
growth (HS 578T breast; 1 µM): 64.8%
growth (HS 578T breast; 10 µM): 19.1%
growth (NCI/ADR-RES ovarian; 1 µM): 103%
growth (NCI/ADR-RES ovarian; 10 µM): 107%
growth (T-47D breast; 1 µM): 19.2%
growth (T-47D breast; 10 µM): 6.14% (active)
growth (MDA-MB-435 melanoma; 1 µM): 107%
growth (MDA-MB-435 melanoma; 10 µM): 73.6%
growth (MCF7 breast; 1 µM): 36.1%
growth (MCF7 breast; 10 µM): 19.6%
growth (HCT-116 colon; 1 µM): 96.4%
growth (HCT-116 colon; 10 µM): 101%
growth (HCC-2998 colon; 1 µM): 97.3%
growth (HCC-2998 colon; 10 µM): 48.9%
growth (KM12 colon; 1 µM): 105%
growth (KM12 colon; 10 µM): 50.3%
growth (MDA-MB-468 breast; 1 µM): 1.33% (active)
growth (MDA-MB-468 breast; 10 µM): -15.7% (active)

CC/C(=C(/c1ccc(O)cc1)c1ccc(OCCN(C)C(=O)COCCOCCNC(=O)c2ccc3c(c2)CN([C@@H]2CCC(=O)NC2=O)C3=O)cc1)c1ccccc1
growth (RPMI-8226 leukemia; 1 µM): 99.6%
growth (RPMI-8226 leukemia; 10 µM): 78.5%
growth (OVCAR-8 ovarian; 1 µM): 102%
growth (OVCAR-8 ovarian; 10 µM): 61.1%
growth (OVCAR-5 ovarian; 1 µM): 96%
growth (OVCAR-5 ovarian; 10 µM): 86.8%
growth (OVCAR-4 ovarian; 1 µM): 103%
growth (OVCAR-4 ovarian; 10 µM): 93%
growth (SK-OV-3 ovarian; 1 µM): 91.1%
growth (SK-OV-3 ovarian; 10 µM): 92.8%
growth (IGROV1 ovarian; 1 µM): 63.1%
growth (IGROV1 ovarian; 10 µM): 37.6%
growth (HS 578T breast; 1 µM): 70.9%
growth (HS 578T breast; 10 µM): 53.9%
growth (NCI/ADR-RES ovarian; 1 µM): 106%
growth (NCI/ADR-RES ovarian; 10 µM): 102%
growth (T-47D breast; 1 µM): 28.6%
growth (T-47D breast; 10 µM): 33.4%
growth (BT-549 breast; 1 µM): 5.04% (active)
growth (BT-549 breast; 10 µM): 43.1%
growth (MDA-MB-435 melanoma; 1 µM): 101%
growth (MDA-MB-435 melanoma; 10 µM): 97%
growth (SW-620 colon; 1 µM): 81.5%
growth (SW-620 colon; 10 µM): 60.6%
growth (MCF7 breast; 1 µM): 26.3%
growth (MCF7 breast; 10 µM): 18.9%
growth (HCT-116 colon; 1 µM): 97.9%
growth (HCT-116 colon; 10 µM): 102%
growth (HCC-2998 colon; 1 µM): 97.6%
growth (HCC-2998 colon; 10 µM): 82.8%
growth (KM12 colon; 1 µM): 98.9%
growth (KM12 colon; 10 µM): 95.5%

NNc1ncnc2sc3c(c12)CCN(Cc1ccccc1)C3
growth (SR leukemia): 40.1%
growth (RPMI-8226 leukemia; 10 µM unless noted): 39.3%
growth (OVCAR-8 ovarian; 10 µM unless noted): 20%
growth (OVCAR-5 ovarian; 10 µM unless noted): 70.6%
growth (OVCAR-4 ovarian; 10 µM unless noted): 28.6%
growth (SK-OV-3 ovarian; 10 µM unless noted): 72.3%
growth (IGROV1 ovarian; 10 µM unless noted): 83.2%
growth (HS 578T breast; 10 µM unless noted): 72.3%
growth (NCI/ADR-RES ovarian; 10 µM unless noted): 35.3%
growth (T-47D breast; 10 µM unless noted): 24.8%
growth (BT-549 breast; 10 µM unless noted): 55%
growth (MDA-MB-435 melanoma; 10 µM unless noted): 77.7%
growth (SW-620 colon; 10 µM unless noted): 46.6%
growth (MCF7 breast; 10 µM unless noted): 9.55% (active)
growth (HCT-116 colon; 10 µM unless noted): 42.6%
growth (HCC-2998 colon; 10 µM unless noted): 52.1%
growth (KM12 colon; 10 µM unless noted): 53.8%
growth (MDA-MB-468 breast; 10 µM unless noted): 13.2%

Cc1ccc(Nc2nnc(-c3c[nH]c4ccccc34)o2)c(C)c1
growth (SR leukemia): 6.21% (active)
growth (RPMI-8226 leukemia; 10 µM unless noted): -7.61% (active)
growth (OVCAR-8 ovarian; 10 µM unless noted): -12.1% (active)
growth (OVCAR-5 ovarian; 10 µM unless noted): 16.3%
growth (OVCAR-4 ovarian; 10 µM unless noted): 71.9%
growth (SK-OV-3 ovarian; 10 µM unless noted): 16.2%
growth (IGROV1 ovarian; 10 µM unless noted): 12.2%
growth (HS 578T breast; 10 µM unless noted): 30.9%
growth (NCI/ADR-RES ovarian; 10 µM unless noted): -29.2% (active)
growth (T-47D breast; 10 µM unless noted): 44.3%
growth (BT-549 breast; 10 µM unless noted): 29.6%
growth (MDA-MB-435 melanoma; 10 µM unless noted): -41.8% (active)
growth (SW-620 colon; 10 µM unless noted): 30.9%
growth (MCF7 breast; 10 µM unless noted): 14.3%
growth (HCT-116 colon; 10 µM unless noted): 1.32% (active)
growth (HCC-2998 colon; 10 µM unless noted): -13.6% (active)
growth (KM12 colon; 10 µM unless noted): 7.83% (active)
growth (MDA-MB-468 breast; 10 µM unless noted): -17% (active)

O=C(O)CC1S/C(=N/N=C/c2nc3ccccc3s2)NC1=O (stereo not drawn)
growth (SR leukemia): 79.8%
growth (RPMI-8226 leukemia; 10 µM unless noted): 88.8%
growth (OVCAR-8 ovarian; 10 µM unless noted): 98.5%
growth (OVCAR-5 ovarian; 10 µM unless noted): 123%
growth (OVCAR-4 ovarian; 10 µM unless noted): 82.1%
growth (SK-OV-3 ovarian; 10 µM unless noted): 122%
growth (IGROV1 ovarian; 10 µM unless noted): 103%
growth (HS 578T breast; 10 µM unless noted): 90.9%
growth (NCI/ADR-RES ovarian; 10 µM unless noted): 99.3%
growth (T-47D breast; 10 µM unless noted): 85.4%
growth (BT-549 breast; 10 µM unless noted): 98.2%
growth (MDA-MB-435 melanoma; 10 µM unless noted): 102%
growth (MCF7 breast; 10 µM unless noted): 60.9%
growth (HCT-116 colon; 10 µM unless noted): 71.1%
growth (HCC-2998 colon; 10 µM unless noted): 106%
growth (KM12 colon; 10 µM unless noted): 90.6%
growth (MDA-MB-468 breast; 10 µM unless noted): 104%
